The source of these data is PubChem BioAssay (Tox21).

Unmarked numbers belong to inactive results. Records with an inconclusive call do not appear. Active and inactive are the calls of the source. Unless noted, calls come from the whole dose curve; as a rule, active = well fitted curve in the direction sought with a large enough effect in the repeat runs; inconclusive = weak or mixed curves; inactive = no such curve, though single readings can be large; an effect the other way counts as inactive or inconclusive.

Assay [1] is described as follows: qHTS assay to identify small molecule agonists of the sonic hedgehog signaling (Shh) pathway (AID 1259368; calls by dose curve;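 note: NIH/3T3-derived 3T3Gli1-Luc cells carrying a stable Gli1-driven firefly luciferase reporter; series mostly up to about 92 µM; nearly all actives have a fitted effect of over 15% in size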). A digest of the protocol: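 Hedgehog pathway agonism scored by increased firefly luciferase luminescence in 3T3Gli1-Luc cells treated 24 hr at 37 C; detection used a 30 min room-temperature reagent incubation.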
A general note: qHTS replaces the single test concentration by a dilution series.

Assay [2] is described as follows: qHTS assay to identify small molecule antagonists of the sonic hedgehog signaling (Shh) pathway (AID 1259369; calls by dose curve; note: nearly all actives have a fitted effect of over 45% in size). A digest of the protocol:
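NIH/3T3 stable Gli1-Luc clone, 2,000 cells/well, 4hr settle; cpd + conditioned medium 24hr; Luc reagent 30min RT; luminescence.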

Assay [3] has as its target Estrogen receptor beta (Homo sapiens) (UniProt Q92731). The experiment in a line: qHTS assay to identify small molecule agonists of the estrogen receptor beta (ER-beta) signaling pathway (AID 1259377; active = well fitted activation curve with a large enough effect in the signal ratio in the repeat runs, not every such curve was filed as active; the % refers to the signal ratio). In outline:
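Read-out: beta-lactamase FRET fluorescence. Cell line: ER-beta-UAS-bla HEK293T in 2% charcoal-stripped FBS. Exposure: 16 hr at 37C. Substrate step: 2 h at room temperature.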

Assay [4] shares this target. The experiment in a line: qHTS assay to identify small molecule antagonists of the estrogen receptor beta (ER-beta) signaling pathway (AID 1259378; active = well fitted inhibition curve with a large enough effect in the signal ratio in the repeat runs, not every such curve was filed as active; the % refers to the signal ratio). A digest of the protocol: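 Antagonist mode: compounds added to beta-lactamase reporter HEK293T ER-beta-UAS cells stimulated with E2 (1nM final), 16 hr at 37C. LiveBLAzer B/G FRET substrate, 2 hours room temperature, fluorescence read-out.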

A short description of assay [5]: qHTS assay to identify small molecule agonists of the androgen receptor (AR) signaling pathway in the presence of an antagonist - cell viability counter screen (AID 1259379).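 Note: MDA-kb2 human breast cancer cells carrying an MMTV luciferase reporter; series mostly up to about 92 µM; nearly all actives have a fitted effect of over 25% in size.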 In outline:
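MDA-kb2 viability measured by CellTiter-Fluor fluorescence in the same wells as the luciferase signal; nilutamide 3.0uM final; 15-point compound titration; 16 hr at 37C.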

Assay [6] is described as follows: qHTS assay to identify small molecule agonists of the estrogen receptor beta (ER-beta) signaling pathway - cell viability counter screen (AID 1259380). Note: nearly all actives have a fitted effect of over 30% in size. In outline:
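Measured: luminescence from CellTiter-Glo after 30 min at room temperature, added to wells already read for the LiveBLAzer FRET reporter (2 hr substrate); ER-beta-UAS-bla HEK293T cells had 16 hr compound treatment at 37C, 5% CO2.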

Assay [7] in a line: qHTS assay to identify small molecule antagonists of the estrogen receptor beta (ER-beta) signaling pathway - cell viability counter screen (AID 1259382).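 Note: HEK293T cells carrying ER-beta-UAS-bla reporter stimulated with estradiol; series mostly up to about 92 µM; nearly all actives have a fitted effect of over 55% in size.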 A digest of the protocol: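 Readout: luminescence, CellTiter-Glo, same wells as bla assay. System: ER-beta-UAS-bla GripTite HEK293T, 2% charcoal-stripped FBS. Exposure: compounds plus 1nM 17-beta-estradiol, 16 hr, 37C.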
Assay [8] has as its target Estrogen receptor (Homo sapiens) (UniProt P03372). The experiment in a line: qHTS assay to identify small molecule agonists of the estrogen receptor alpha (ER-alpha) signaling pathway in the presence of an antagonist (AID 1259383; calls by dose curve; note: top concentration of the series differs between compounds; nearly all actives have a fitted effect of over 15% in size). In outline:
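Quantitative HTS confirmation: compounds titrated at 15 concentrations onto estrogen-deprived VM7Luc4E2 cells carrying a four-ERE luciferase construct, with ICI-182,780 present at 10.0nM final. Signal is luminescence after 22hr exposure.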

A short description of assay [9]: qHTS assay to identify small molecule agonists or antagonists of the thyroid stimulating hormone receptor (TSHR) signaling pathway - wild type cell line counter screen (AID 1259384; calls by dose curve). A digest of the protocol: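 Counter screen in untransfected Hek293: compounds (15-point titration, triplicate) plus phosphodiesterase inhibitor Ro20-1724 added after 18 h plating; 30 min RT. Intracellular cAMP via competitive d2/cryptate immunoassay, 1 h incubation.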

In assay [10] the target is Thyrotropin receptor (Homo sapiens) (UniProt P16473). The experiment in a line: qHTS assay to identify small molecule antagonists of the thyroid stimulating hormone receptor (TSHR) signaling pathway (AID 1259385; calls by dose curve; note: nearly all actives have a fitted effect of over 20% in size). A digest of the protocol: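 Antagonist mode: compound-treated TSHR-expressing HEK293 cells were stimulated with 1.5 ng/mL TSH (final) in presence of Ro20-1724 for 30 min at RT. HTRF cAMP detection after 1 h; each compound tested at 15 concentrations, triplicate.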
Chain of Thyrotropin receptor (Homo sapiens) (P16473 whole entry, looked up): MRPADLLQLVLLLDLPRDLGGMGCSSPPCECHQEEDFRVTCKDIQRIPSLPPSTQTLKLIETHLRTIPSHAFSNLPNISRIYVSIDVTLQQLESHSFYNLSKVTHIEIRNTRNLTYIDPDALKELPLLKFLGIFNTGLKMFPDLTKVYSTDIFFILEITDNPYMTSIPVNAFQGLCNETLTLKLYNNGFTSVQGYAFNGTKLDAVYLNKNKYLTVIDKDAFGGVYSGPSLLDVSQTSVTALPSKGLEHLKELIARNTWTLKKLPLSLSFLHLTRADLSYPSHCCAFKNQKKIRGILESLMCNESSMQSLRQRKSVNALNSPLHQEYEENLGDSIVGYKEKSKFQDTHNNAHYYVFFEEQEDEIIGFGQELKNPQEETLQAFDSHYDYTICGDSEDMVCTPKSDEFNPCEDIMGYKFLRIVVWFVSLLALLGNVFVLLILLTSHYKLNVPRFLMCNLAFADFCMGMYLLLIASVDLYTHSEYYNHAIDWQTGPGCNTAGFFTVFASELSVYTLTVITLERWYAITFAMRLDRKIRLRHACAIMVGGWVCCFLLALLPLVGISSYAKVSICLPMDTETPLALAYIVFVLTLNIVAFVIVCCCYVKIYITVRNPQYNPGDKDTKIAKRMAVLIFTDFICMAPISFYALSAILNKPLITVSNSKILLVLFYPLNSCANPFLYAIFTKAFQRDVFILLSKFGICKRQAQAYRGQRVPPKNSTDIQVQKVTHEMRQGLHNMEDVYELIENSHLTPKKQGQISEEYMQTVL

Assay [11] can be described thus: qHTS assay to identify small molecule agonists of the estrogen receptor alpha (ER-alpha) signaling pathway in the presence of an antagonist - cell viability counter screen (AID 1259386).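 Note: series mostly up to about 92 µM; cells exposed to compounds for 22 h at 37 °C before the viability read; nearly all actives have a fitted effect of over 30% in size.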 A digest of the protocol:
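The test measures whether compounds kill ER-alpha reporter cells (VM7Luc4E2) under antagonist co-treatment (ICI-182,780, 10.0nM). Fluorescence from CellTiter-Fluor is read after a 22hr exposure.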

Assay [12] addresses Progesterone receptor (Homo sapiens) (UniProt P06401). The experiment in a line: qHTS assay to identify small molecule agonists of the progesterone receptor (PR) signaling pathway (AID 1346784; calls by dose curve; note: nearly all actives have a fitted effect of over 30% in size). In outline:
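Compounds were tested for PR agonism in HEK 293T cells bearing a beta-lactamase gene under UAS control. Treatment lasted 16 hr at 37C; signal came from fluorescence of a FRET substrate.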

Assay [13] has the same target. The experiment in a line: qHTS assay to identify small molecule antagonists of the progesterone receptor (PR) signaling pathway (AID 1346795; active = well fitted inhibition curve with a large enough effect in the signal ratio in the repeat runs, not every such curve was filed as active; the % refers to the signal ratio). In outline: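 In HEK293T cells bearing the PR-UAS-bla reporter, compound effects on promegestone-driven (1 nM) beta-lactamase expression are assessed after 16 hr using a fluorescent FRET substrate incubated 2 hr at room temperature.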

Assay [14] can be described thus: qHTS assay to identify small molecule antagonists of the progesterone receptor (PR) signaling pathway - cell viability counter screen (AID 1346798). Note: nearly all actives have a fitted effect of over 50% in size. Note: potency is the fitted concentration of half-maximal effect. A digest of the protocol:
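Following a 4 hr attachment, PR-UAS-bla HEK293T cells in charcoal-stripped FBS medium were exposed to compounds with R5020 for 16 hr; CellTiter-Glo was added and luminescence read after 30 min at room temperature.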

Assay [15] can be described thus: qHTS assay to identify small molecule agonists of the progesterone receptor (PR) signaling pathway - cell viability counter screen (AID 1346799; calls by dose curve; note: nearly all actives have a fitted effect of over 45% in size). In outline:
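Here, 3,000 PR-UAS-bla HEK293T cells per well were treated with compounds for 16 hr after a 6 hr preincubation at 37C and 5% CO2; cell viability is the CellTiter-Glo luminescence signal.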

Assay [16] in a line: qHTS assay to identify small molecule antagonists of the TGF-beta/Smad signaling pathway - cell viability counter screen (AID 1346824). Note: nearly all actives have a fitted effect of over 50% in size. A digest of the protocol: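 Cytotoxicity counter-screen run in the same wells as the beta-lactamase Smad reporter read: CellTiter-Glo luminescence after 30 min at room temperature. HEK 293T SBE-bla cells had 5 hr compound exposure at 37 C with TGF-beta1 (0.25 ng/mL stock).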

Assay [17] in a line: qHTS assay to identify small molecule agonists of the TGF-beta/Smad signaling pathway (AID 1346859; active = well fitted activation curve with a large enough effect in the signal ratio in the repeat runs, not every such curve was filed as active; the % refers to the signal ratio; note: series mostly up to about 77 µM). In outline:
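Each well held 4,000 SBE-bla HEK 293T cells incubated overnight before compound addition; 5 hr later the cleavable FRET substrate went on for 2 hr at room temperature, and fluorescence was read at two emissions.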

In assay [18] the target is Thyrotropin-releasing hormone receptor (Homo sapiens) (UniProt P34981). The experiment in a line: qHTS assay to identify small molecule antagonists of the thyrotropin-releasing hormone receptor (TRHR) signaling pathway (AID 1346877; active = well fitted inhibition curve with a large enough effect in the repeat runs, not every such curve was filed as active; note: series mostly up to about 51 µM). In outline: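 Overnight-plated (18 h, 37 °C) HEK293 cells expressing TRHR were dye-loaded 2 h, treated with compound, then stimulated with TRH at 1 nM final. Fluorescence intensity was captured every second for 3 min.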
Chain of Thyrotropin-releasing hormone receptor (Homo sapiens) (P34981 whole entry, looked up): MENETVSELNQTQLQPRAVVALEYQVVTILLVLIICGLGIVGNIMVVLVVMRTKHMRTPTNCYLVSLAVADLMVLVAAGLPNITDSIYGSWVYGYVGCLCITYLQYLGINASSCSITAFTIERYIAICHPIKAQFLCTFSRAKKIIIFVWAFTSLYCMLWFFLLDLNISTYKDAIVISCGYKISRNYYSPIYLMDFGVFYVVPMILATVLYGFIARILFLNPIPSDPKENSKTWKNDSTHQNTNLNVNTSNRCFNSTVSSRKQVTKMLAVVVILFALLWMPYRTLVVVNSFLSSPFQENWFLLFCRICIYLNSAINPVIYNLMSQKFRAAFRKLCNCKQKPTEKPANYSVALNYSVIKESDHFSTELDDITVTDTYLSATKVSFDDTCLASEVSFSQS

Assay [19] deals with Androgen receptor (Homo sapiens) (UniProt P10275). The experiment in a line: qHTS assay to identify small molecule agonists of the androgen receptor (AR) signaling pathway in the presence of an antagonist (AID 1259381; calls by dose curve; note: nearly all actives have a fitted effect of over 15% in size). In outline: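 Luminescent ONE-Glo read, 30min at room temperature, follows 16hr compound exposure (15 concentrations) of MDA-kb2 cells at 37C, 0% CO2, with nilutamide added at 3.0uM final.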
Chain of Androgen receptor (Homo sapiens) (P10275 whole entry, looked up): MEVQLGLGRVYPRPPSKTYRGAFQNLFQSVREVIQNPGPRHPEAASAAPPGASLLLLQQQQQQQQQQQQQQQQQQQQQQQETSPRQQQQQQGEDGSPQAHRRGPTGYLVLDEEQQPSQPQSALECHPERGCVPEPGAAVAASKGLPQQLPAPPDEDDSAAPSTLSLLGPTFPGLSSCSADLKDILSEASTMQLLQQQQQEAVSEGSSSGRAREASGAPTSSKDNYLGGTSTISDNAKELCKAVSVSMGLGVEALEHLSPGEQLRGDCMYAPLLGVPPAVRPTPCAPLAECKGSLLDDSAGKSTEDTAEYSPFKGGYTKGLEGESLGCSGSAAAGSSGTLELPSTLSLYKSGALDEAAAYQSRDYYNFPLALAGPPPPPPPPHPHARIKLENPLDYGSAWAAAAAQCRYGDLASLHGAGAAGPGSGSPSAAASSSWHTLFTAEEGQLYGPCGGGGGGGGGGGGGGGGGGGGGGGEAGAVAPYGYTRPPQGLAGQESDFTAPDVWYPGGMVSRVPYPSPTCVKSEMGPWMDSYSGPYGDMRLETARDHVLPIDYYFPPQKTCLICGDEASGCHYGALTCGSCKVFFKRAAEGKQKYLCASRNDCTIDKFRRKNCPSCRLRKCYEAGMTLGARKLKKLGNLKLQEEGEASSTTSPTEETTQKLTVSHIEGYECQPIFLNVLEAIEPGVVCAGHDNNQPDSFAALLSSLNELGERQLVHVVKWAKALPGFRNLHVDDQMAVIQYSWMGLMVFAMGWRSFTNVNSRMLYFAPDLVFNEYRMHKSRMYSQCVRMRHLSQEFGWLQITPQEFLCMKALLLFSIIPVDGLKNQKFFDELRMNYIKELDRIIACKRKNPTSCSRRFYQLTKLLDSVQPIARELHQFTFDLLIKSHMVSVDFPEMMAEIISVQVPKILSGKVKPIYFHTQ

The nature of assay [20]: qHTS assay to identify small molecule agonists of the TGF-beta/Smad signaling pathway - cell viability counter screen (AID 1346829). Note: top concentration of the series differs between compounds; nearly all actives have a fitted effect of over 45% in size. A digest of the protocol:
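Luminescence from CellTiter-Glo, read after a 30 min room-temperature incubation, gives cell viability of SBE-bla HEK 293T cells treated 5 hr with compounds at 37 C.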

Chain of Progesterone receptor (Homo sapiens) (P06401 whole entry, looked up): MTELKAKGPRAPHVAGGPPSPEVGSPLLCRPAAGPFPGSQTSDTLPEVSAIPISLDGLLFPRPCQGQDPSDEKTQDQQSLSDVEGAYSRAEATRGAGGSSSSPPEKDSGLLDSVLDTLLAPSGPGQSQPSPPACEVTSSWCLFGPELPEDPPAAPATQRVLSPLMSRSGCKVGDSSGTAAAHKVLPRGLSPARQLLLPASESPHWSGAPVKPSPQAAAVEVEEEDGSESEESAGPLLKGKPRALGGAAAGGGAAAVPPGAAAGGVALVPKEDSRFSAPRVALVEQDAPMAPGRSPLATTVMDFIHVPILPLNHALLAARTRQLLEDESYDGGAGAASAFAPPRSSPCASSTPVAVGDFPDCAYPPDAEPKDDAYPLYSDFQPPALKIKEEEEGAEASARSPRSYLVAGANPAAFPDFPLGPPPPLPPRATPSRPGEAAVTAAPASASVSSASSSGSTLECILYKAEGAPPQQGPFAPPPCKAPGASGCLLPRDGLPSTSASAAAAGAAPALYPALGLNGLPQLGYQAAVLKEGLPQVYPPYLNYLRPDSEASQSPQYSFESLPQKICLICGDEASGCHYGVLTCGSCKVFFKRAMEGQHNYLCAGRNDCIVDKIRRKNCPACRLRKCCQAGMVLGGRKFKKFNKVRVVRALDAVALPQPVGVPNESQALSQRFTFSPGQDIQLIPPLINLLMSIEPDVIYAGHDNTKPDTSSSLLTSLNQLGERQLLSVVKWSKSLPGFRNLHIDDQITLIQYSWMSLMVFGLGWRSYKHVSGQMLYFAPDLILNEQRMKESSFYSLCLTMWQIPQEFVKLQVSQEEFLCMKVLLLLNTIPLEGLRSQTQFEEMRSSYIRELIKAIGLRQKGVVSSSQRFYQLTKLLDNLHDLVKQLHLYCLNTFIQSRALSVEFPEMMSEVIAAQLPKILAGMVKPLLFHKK
Chain of Estrogen receptor (Homo sapiens) (P03372 whole entry, looked up): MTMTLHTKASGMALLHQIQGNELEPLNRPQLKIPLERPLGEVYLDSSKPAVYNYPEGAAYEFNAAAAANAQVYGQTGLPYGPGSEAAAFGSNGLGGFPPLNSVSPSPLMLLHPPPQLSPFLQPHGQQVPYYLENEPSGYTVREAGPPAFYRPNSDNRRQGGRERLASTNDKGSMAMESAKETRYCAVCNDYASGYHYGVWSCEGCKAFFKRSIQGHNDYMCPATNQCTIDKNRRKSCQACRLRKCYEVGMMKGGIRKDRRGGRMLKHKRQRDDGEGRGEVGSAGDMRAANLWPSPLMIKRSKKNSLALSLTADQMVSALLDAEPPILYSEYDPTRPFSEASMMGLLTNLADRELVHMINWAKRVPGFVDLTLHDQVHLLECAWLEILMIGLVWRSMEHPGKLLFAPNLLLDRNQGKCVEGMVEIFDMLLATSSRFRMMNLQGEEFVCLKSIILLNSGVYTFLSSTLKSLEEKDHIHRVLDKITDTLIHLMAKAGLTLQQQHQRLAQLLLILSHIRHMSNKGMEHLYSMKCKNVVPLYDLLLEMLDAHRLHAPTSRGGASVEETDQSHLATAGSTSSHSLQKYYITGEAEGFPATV
Chain of Estrogen receptor beta (Homo sapiens) (Q92731 whole entry, looked up): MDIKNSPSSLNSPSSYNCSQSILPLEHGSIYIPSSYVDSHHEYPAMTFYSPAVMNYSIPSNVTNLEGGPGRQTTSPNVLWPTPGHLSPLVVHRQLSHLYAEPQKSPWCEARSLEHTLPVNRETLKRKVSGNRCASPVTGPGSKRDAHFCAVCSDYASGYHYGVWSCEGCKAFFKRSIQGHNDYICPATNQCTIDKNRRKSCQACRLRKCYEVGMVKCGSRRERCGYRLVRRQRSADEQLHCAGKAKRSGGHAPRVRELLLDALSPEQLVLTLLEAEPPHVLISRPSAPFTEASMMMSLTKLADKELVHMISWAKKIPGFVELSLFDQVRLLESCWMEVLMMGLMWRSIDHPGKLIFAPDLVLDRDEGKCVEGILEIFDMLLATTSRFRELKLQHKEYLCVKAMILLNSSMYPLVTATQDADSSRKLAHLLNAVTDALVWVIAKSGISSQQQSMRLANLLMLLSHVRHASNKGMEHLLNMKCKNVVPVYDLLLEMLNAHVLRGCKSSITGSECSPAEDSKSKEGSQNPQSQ

`C1CCN(CN2CCCCC2)CC1`: the Potency result in [1], in assay [2], in [3], in [4], in assay [5] and in assay [6] was “inactive” in each case. For the same compound, the Potency result in assay [7], in assay [8], in assay [10], in [11], in assay [12] and in assay [13] was “inactive” in each case. Moreover, the Potency result in assay [14] and in assay [15] was “inactive” each time. Further, the compound was called inactive in [9], in assay [16], in [17] and in assay [18].
For the compound `Cc1c(N=C=O)cccc1N=C=O`, the Potency entry in assay [1], in assay [2], in [3], in assay [4], in assay [5] and in assay [6] was “inactive” in each case. Further, the Potency entry in assay [19], in assay [7], in assay [8], in assay [10], in assay [11] and in assay [12] was “inactive” in each case. Also, the Potency result in [13], in [14] and in assay [15] was “inactive” in each case. In addition, the outcome in assay [9], in assay [16], in [20], in assay [17] and in assay [18] was inactive.
On to `CC1(C)CC(=O)CC(C)(C)N1`, for which the Potency result in assay [1], in assay [2], in assay [3], in assay [4], in assay [5] and in assay [6] was “inactive” throughout. In addition, the Potency entry in assay [7], in assay [8], in assay [10], in [11], in [12] and in assay [13] was “inactive” each time. Besides, in assay [14], the Potency result is “inactive”. For the same compound, the outcome in assay [9], in assay [16], in assay [20], in assay [17] and in assay [18] was inactive.
As for `NCCOCCOCCN`, the Potency entry in [1], in assay [2], in [3], in assay [4], in assay [5] and in assay [19] was “inactive” throughout. Besides, the Potency result in assay [10], in assay [11] and in [12] was “inactive” each time. The Potency in [14] is 15.4 µM (active). The compound was classed as inactive in [16], in assay [20], in assay [17] and in [18].
Regarding `C=C(C)C(=O)OCCCCCCCCCCOC(=O)C(=C)C`, the Potency result in assay [1], in assay [2], in assay [3], in [4], in assay [5] and in assay [6] was “inactive” each time. Also, the Potency entry in assay [7], in assay [10], in [11], in assay [12], in assay [13] and in [15] was “inactive” in each case. Moreover, the outcome in assay [9], in assay [16], in [20], in [17] and in assay [18] was inactive.
Regarding `CC(=O)CC/C=C(\C)CC/C=C(\C)CC/C=C(\C)CCC=C(C)C`, the Potency result in [1], in assay [2], in assay [3], in [4], in [5] and in assay [6] was “inactive” in each case. The Potency entry in assay [7], in assay [11], in [12], in assay [13], in assay [14] and in assay [15] was “inactive” each time. Also, the call in assay [16], in assay [20] and in assay [17] was inactive.
Regarding `CCCC1CCCC(=O)O1` (stereo not given), the Potency result in assay [1], in assay [2], in assay [3], in assay [4], in assay [5] and in assay [6] was “inactive” each time. The Potency result in assay [7], in assay [8], in assay [10], in assay [11], in [12] and in [13] was “inactive” throughout. Also, the Potency entry in assay [14] and in assay [15] was “inactive” throughout. The compound was classed as inactive in assay [9], in assay [16], in assay [20] and in assay [18].
